Measured values taken from PubChem BioAssay (NCATS).
Records with an inconclusive call do not appear. Active and inactive are the calls of the source. Calls follow the shape of the dose curve; as a rule, active = well fitted inhibition curve with a large enough effect; inconclusive = small, poorly fitted or top-dose-only effect; inactive = flat fitted curve, though single readings scatter.

How the values were obtained:
P93_24 = assay: qHTS profiling for inhibitors of Plasmodium falciparum proliferation (AID 504749); also: potency is read from the fitted curve at half-maximal effect; conditions: P. falciparum in erythrocytes, SYBR Green DNA, 72 h; series mostly up to 28.7 µM
Procedure, shortened: (§1)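 Each compound contacts P. falciparum-infected red blood cells for 72 h at 37 C; lysis buffer (Tris, EDTA, saponin, Triton X, SYBR Green I) is added and fluorescence measured next morning; values normalized to controls.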

P94_40 = assay: as above; conditions: P. falciparum in erythrocytes, SYBR Green DNA, 72 h; series mostly up to 28.7 µM
Procedure, shortened: as §1

PAD = assay: as above; conditions: P. falciparum in erythrocytes, SYBR Green DNA, 72 h; series mostly up to 28.7 µM
Procedure, shortened: as §1

PC15 = assay: as above; conditions: P. falciparum in erythrocytes, SYBR Green DNA, 72 h; series mostly up to 28.7 µM
Procedure, shortened: as §1

PC26 = assay: as above; conditions: P. falciparum in erythrocytes, SYBR Green DNA, 72 h; series mostly up to 28.7 µM
Procedure, shortened: as §1

PC49 = assay: as above; conditions: P. falciparum in erythrocytes, SYBR Green DNA, 72 h; series mostly up to 28.7 µM
Procedure, shortened: as §1

SC27B = assay: as above; conditions: P. falciparum in erythrocytes, SYBR Green DNA, 72 h; series mostly up to 28.7 µM
Procedure, shortened: as §1

TAB109 = assay: as above; conditions: P. falciparum in erythrocytes, SYBR Green DNA, 72 h; series mostly up to 28.7 µM
Procedure, shortened: as §1

TAB113 = assay: as above; conditions: P. falciparum in erythrocytes, SYBR Green DNA, 72 h; series mostly up to 28.7 µM
Procedure, shortened: as §1

TAB165 = assay: as above; conditions: P. falciparum in erythrocytes, SYBR Green DNA, 72 h; series mostly up to 28.7 µM
Procedure, shortened: as §1

W2 = assay: as above; conditions: P. falciparum in erythrocytes, SYBR Green DNA, 72 h; series mostly up to 28.7 µM
Procedure, shortened: as §1

CRL-7250 = normal cell line; assay: Cytotoxic Profiling of Annotated Libraries Using Quantitative High-Throughput Screening (AID 1296008); conditions: Five cell lines viability, CellTiter-Glo ATP luminescence, 48-72 h; active compounds read low; as to max response: % is scaled to controls: 0 for no effect and ±100 for the full control effect
Procedure, shortened: (§2)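 Cells exposed to compounds for 48 or 72 hr at 37 degrees Celsius. Viability read as ATP-coupled luminescence with CellTiter-Glo after 10 min at room temperature.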

HEK293 = assay: as above; conditions: Five cell lines viability, CellTiter-Glo ATP luminescence, 48-72 h; active compounds read low
Procedure, shortened: as §2

HaCat [1] = assay: as above; conditions: Five cell lines viability, CellTiter-Glo ATP luminescence, 48-72 h; active compounds read low
Procedure, shortened: as §2

KB-3-1 = assay: as above; conditions: Five cell lines viability, CellTiter-Glo ATP luminescence, 48-72 h, active compounds read low
Procedure, shortened: as §2

NIH3T3 = assay: as above; conditions: Five cell lines viability, CellTiter-Glo ATP luminescence, 48-72 h; active compounds read low
Procedure, shortened: as §2

HACAT [2] = assay: qHTS assay to identify novel small-molecules to repurpose for Merkel cell carcinoma treatment (AID 1296009); conditions: MCC and control cell lines, CellTiter-Glo viability, 72 h; at 44.8 µM (top of the series) unless noted
Procedure, shortened: (§3)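 Dose-response viability screen; 72 hr exposure at 37 degree celsius; CellTiter-Glo added, 10 min room temperature, luminescence read; RLUs scaled between no-cell and DMSO wells.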

HEK293T = assay: as above; conditions: MCC and control cell lines, CellTiter-Glo viability, 72 h; at 44.8 µM (top of the series) unless noted
Procedure, shortened: as §3

MCC-13 = assay: as above; conditions: MCC and control cell lines, CellTiter-Glo viability, 72 h; series mostly up to 46 µM
Procedure, shortened: as §3

MCC-26 = assay: as above; conditions: MCC and control cell lines, CellTiter-Glo viability, 72 h; series mostly up to 46 µM
Procedure, shortened: as §3
Also: nearly all actives have a fitted effect of over 60% in size.

CC(CSC(=O)c1ccccc1)C(=O)N1C[C@@H](Sc2ccccc2)C[C@H]1C(=O)O (stereo not given in full)
inactive: Potency (P93_24) | Potency (P94_40) | Potency (PAD) | Potency (PC15) | Potency (PC26) | Potency (PC49) | Potency (SC27B) | Potency (TAB109) | Potency (TAB113) | Potency (TAB165) | Potency (W2) | max response (CRL-7250) -5.72% | outcome (HEK293) | outcome (HaCat [1]) | max response (KB-3-1) -11.1% | max response (NIH3T3) -0.681% | outcome (HACAT [2]) inactive [at 17.4 µM] | outcome (HEK293T) inactive [at 17.4 µM] | outcome (MCC-13) | outcome (MCC-26)

CCOc1ccccc1O[C@H](c1ccccc1)[C@H]1CNCCO1
inactive: outcome (CRL-7250) | max response (HEK293) 2.57% | outcome (HaCat [1]) | max response (KB-3-1) 2.06% | max response (NIH3T3) 1.71% | outcome (HACAT [2]) | outcome (MCC-13)

CC(C)=CCC[C@@](C)(O)[C@H]1CC=C(C)CC1
inactive: max response (CRL-7250) 1.58% | outcome (HEK293) | outcome (HaCat [1]) | max response (KB-3-1) 4.77% | max response (NIH3T3) -5.4% | outcome (HACAT [2]) | outcome (HEK293T) | outcome (MCC-13)

CC(=O)N[C@@H](CC(C)C)C(=O)O
inactive: max response (CRL-7250) -9.67% | max response (HEK293) -5.66% | outcome (HaCat [1]) | max response (KB-3-1) -12.6% | max response (NIH3T3) -1.86% | outcome (HACAT [2]) | outcome (MCC-13) | outcome (MCC-26)

O=C1C(c2[nH]c3ccccc3c2O)=Nc2ccccc21
inactive: Potency (PC49) | max response (CRL-7250) 1.26% | outcome (HEK293) | outcome (HaCat [1]) | max response (KB-3-1) 4.4% | max response (NIH3T3) 4.36% | outcome (HACAT [2]) | outcome (HEK293T) | outcome (MCC-13) | outcome (MCC-26)
active: Potency (TAB165) 14.1 µM

Nc1ncnc2c1ncn2[C@@H]1O[C@H](COP(=O)(O)O)[C@@H](O)[C@H]1O
inactive: Potency (P93_24) | Potency (P94_40) | Potency (PAD) | Potency (PC15) | Potency (PC26) | Potency (SC27B) | Potency (TAB109) | Potency (TAB113) | Potency (TAB165) | Potency (W2) | outcome (CRL-7250) | outcome (HEK293) | outcome (HaCat [1]) | max response (KB-3-1) -9.67% | max response (NIH3T3) 4.32% | outcome (HACAT [2]) | outcome (HEK293T) | outcome (MCC-13) | outcome (MCC-26)

CC[C@]12CCCN3CCc4c(n(c5ccccc45)[C@@](O)(C(=O)OC)C1)[C@@H]32
inactive: outcome (CRL-7250) | max response (HEK293) 0.673% | outcome (HaCat [1]) | max response (KB-3-1) 3.99% | outcome (NIH3T3) | outcome (HACAT [2]) | outcome (MCC-13)

COc1ccc(NS(=O)(=O)c2ccc(N)cc2)nn1
inactive: Potency (P93_24) | Potency (P94_40) | Potency (PAD) | Potency (PC15) | Potency (PC26) | Potency (PC49) | Potency (SC27B) | Potency (TAB109) | Potency (TAB113) | Potency (TAB165) | Potency (W2) | max response (CRL-7250) 3.69% | outcome (HEK293) | outcome (HaCat [1]) | max response (KB-3-1) 14.2% | max response (NIH3T3) -9.1% | outcome (HACAT [2]) | outcome (HEK293T) | outcome (MCC-13)

CC(=O)OCC(=O)[C@@]1(O)CC[C@H]2[C@@H]3CCC4=CC(=O)C=C[C@]4(C)[C@@]3(F)[C@@H](O)C[C@@]21C
inactive: max response (CRL-7250) 2.22% | outcome (HEK293) | outcome (HaCat [1]) | max response (KB-3-1) 29.8% | max response (NIH3T3) 0.516% | outcome (HACAT [2]) | outcome (HEK293T) | outcome (MCC-13) | outcome (MCC-26)

OCC(O)CS (stereo not given)
inactive: Potency (P93_24) | Potency (P94_40) | Potency (PAD) | Potency (PC15) | Potency (PC26) | Potency (PC49) | Potency (SC27B) | Potency (TAB109) | Potency (TAB113) | Potency (TAB165) | max response (CRL-7250) -11.9% | max response (HEK293) 3.48% | outcome (HaCat [1]) | max response (KB-3-1) 1.95% | max response (NIH3T3) 0.523% | outcome (HACAT [2]) | outcome (MCC-13) | outcome (MCC-26)

CC(=O)N[C@H]1[C@H]([C@H](O)[C@H](O)CO)OC(C(=O)O)=C[C@@H]1N=C(N)N
inactive: max response (CRL-7250) -5.6% | max response (HEK293) 1.78% | outcome (HaCat [1]) | max response (KB-3-1) 6.48% | outcome (NIH3T3) | outcome (HACAT [2]) | outcome (MCC-13) | outcome (MCC-26)

COC(=O)c1cccnc1
inactive: Potency (P94_40) | Potency (PAD) | Potency (PC15) | Potency (PC26) | Potency (SC27B) | Potency (TAB109) | Potency (TAB113) | Potency (TAB165) | Potency (W2) | max response (CRL-7250) -1.99% | outcome (HEK293) | outcome (HaCat [1]) | max response (KB-3-1) 10% | max response (NIH3T3) 0.586% | outcome (HACAT [2]) | outcome (HEK293T) | outcome (MCC-13) | outcome (MCC-26)

CCN[C@H]1CN(CCCOC)S(=O)(=O)c2sc(S(N)(=O)=O)cc21
inactive: max response (CRL-7250) 2.64% | max response (HEK293) -2.35% | outcome (HaCat [1]) | max response (KB-3-1) 14.5% | outcome (NIH3T3) | outcome (HACAT [2]) | outcome (MCC-13) | outcome (MCC-26)

C=CCSCC1Nc2cc(Cl)c(S(N)(=O)=O)cc2S(=O)(=O)N1 (stereo not given)
inactive: Potency (P93_24) | Potency (P94_40) | Potency (PAD) | Potency (PC15) | Potency (PC26) | Potency (PC49) | Potency (SC27B) | Potency (TAB109) | Potency (TAB113) | Potency (TAB165) | max response (CRL-7250) -2.06% | max response (HEK293) 2.45% | outcome (HaCat [1]) | max response (KB-3-1) -3.75% | max response (NIH3T3) 4.06% | outcome (HACAT [2]) | outcome (MCC-13) | outcome (MCC-26)

CC(=O)N[C@@H](Cc1ccc(O)cc1)C(=O)O
inactive: Potency (P93_24) | Potency (P94_40) | Potency (PAD) | Potency (PC15) | Potency (PC26) | Potency (PC49) | Potency (SC27B) | Potency (TAB109) | Potency (TAB113) | Potency (TAB165) | max response (CRL-7250) -1.56% | max response (HEK293) -2.21% | outcome (HaCat [1]) | max response (KB-3-1) -4.16% | max response (NIH3T3) -2.52% | outcome (HACAT [2]) | outcome (MCC-13) | outcome (MCC-26)

CN1CCCN=C1COC(=O)C(O)(c1ccccc1)C1CCCCC1 (stereo not given)
inactive: Potency (P93_24) | Potency (P94_40) | Potency (PAD) | Potency (PC15) | Potency (PC26) | Potency (PC49) | Potency (SC27B) | Potency (TAB109) | Potency (TAB113) | Potency (TAB165) | Potency (W2) | max response (CRL-7250) -8.2% | max response (HEK293) -8.47% | outcome (HaCat [1]) | max response (KB-3-1) -13.9% | outcome (NIH3T3) | outcome (HACAT [2]) | outcome (MCC-13) | outcome (MCC-26)
